Z-score data for 30 compounds are collected here from PubChem BioAssay.

The source made the active and inactive calls.

The target of this assay is NADPH oxidase 2 (Homo sapiens) (UniProt P04839). Put plainly: NOX2-dependent H2O2 signal modulators, primary screen, NOX inhibitor project, cell-based, HEK293-NOX2, PMA-stimulated, Amplex Red fluorescence (AID 1159). Note: test concentration not given here. Conditions: 45 min, higher = more signal, called active from +8 up or from −8 down.
NADPH oxidase 2 (Homo sapiens), sequence (P04839 whole entry, looked up): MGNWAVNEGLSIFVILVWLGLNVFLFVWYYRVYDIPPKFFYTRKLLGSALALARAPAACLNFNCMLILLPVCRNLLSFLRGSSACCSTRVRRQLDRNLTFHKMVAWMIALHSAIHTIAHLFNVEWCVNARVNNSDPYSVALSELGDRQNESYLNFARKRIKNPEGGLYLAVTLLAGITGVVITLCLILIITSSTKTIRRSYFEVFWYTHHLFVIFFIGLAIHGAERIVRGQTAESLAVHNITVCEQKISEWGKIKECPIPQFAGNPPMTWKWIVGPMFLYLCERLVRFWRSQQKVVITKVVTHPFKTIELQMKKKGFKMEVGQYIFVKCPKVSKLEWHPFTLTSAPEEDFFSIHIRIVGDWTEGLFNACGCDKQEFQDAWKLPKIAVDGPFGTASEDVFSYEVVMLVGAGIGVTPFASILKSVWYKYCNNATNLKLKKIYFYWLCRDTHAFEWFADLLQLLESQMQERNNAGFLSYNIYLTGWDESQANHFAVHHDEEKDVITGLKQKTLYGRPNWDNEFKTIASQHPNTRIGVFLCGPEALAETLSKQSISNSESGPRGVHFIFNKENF
Consider `CC(C)Cc1ccc(CN2CC[C@@H](NC(=O)Nc3ccccc3)C2)cc1`, for which the z-score is -0.507 (inactive).
`CC(C)C[C@@H]1NC(=O)[C@@H]2C[C@H](C(=O)NCCCCN(C)C)[C@H](c3cccc(OCCO)c3)N2C1=O`: the z-score was 1.46 (inactive).
Consider `CC1CC/C=C\[C@H]2OC34C=CCN(C(C)C)C(=O)[C@H]3N(CCCCCCO)C(=O)[C@@H]4C2C(=O)O1` (stereo not given in full), for which the z-score was 0.882 (inactive).
With `COc1ccc(CCNC(=O)[C@@]2(Sc3ccc(C)cc3)CC(=O)N(C3Cc4ccccc4C3)[C@@H]2c2ccc(CO)cc2)cc1` the figure was -2.19 (inactive).
Turning to `COc1ccc(-c2nc(-c3ccccc3)c3c(c2C)CO[Si]3(C(C)C)C(C)C)cn1`, the z-score is -0.783 (inactive).
In the case of `CCCC[C@@H]1C[C@H]1[C@@H](NC(=O)c1cccs1)c1ccc(C(F)(F)F)cc1`, the z-score was -0.934 (inactive).
Turning to `CN1C(=O)C2C=CC(C(O)c3ccc(F)cc3)N(Nc3ccccc3)C2C1=O` (stereo not given), the z-score was -1.41 (inactive).
For the compound `OCC1CC(c2ccccc2)=NO1` (stereo not given), the z-score was -1.17 (inactive).
Take `COC1OC[C@]2(C)[C@H]3C4=C(CN2C(=O)OC(C)(C)C)[C@H](C)C(CO)C(CO)C4CC[C@@H]13` (stereo not given in full): the z-score was -1.39 (inactive).
Turning to `NCCCCCCNC(=O)[C@@H]1C[C@@H]2C(=O)N[C@@H](CCCCN)C(=O)N2[C@@H]1c1cccc(OCCO)c1`, the z-score is 0.937 (inactive).
On to `CCOC(=O)C1=C[C@@H](c2ccccc2)N(S(=O)(=O)c2ccc(C)cc2)[C@H]1c1ccccc1Cl`, for which the z-score was 0.574 (inactive).
For the compound `CCOc1cc(C(O)C2C=CC3C(=O)N(c4ccccc4)C(=O)C3N2Nc2ccc(C#N)cc2)ccc1O` (stereo not given), the z-score was -2.87 (inactive).
As for `CCCCCCCCCCC(O)C1C=CC2C(=O)N(C)C(=O)C2N1NC(=O)OC(C)(C)C` (stereo not given), the z-score is -0.67 (inactive).
For the compound `NCCCCCNC(=O)[C@@H]1C[C@@H]2C(=O)NCC(=O)N2[C@@H]1c1cccc(OCCO)c1`, the z-score was 1.44 (inactive).
`[N-]=[N+]=NCc1ccccc1[C@H]1OC(c2ccc(OCCCO)cc2)=N[C@@]1(CCS(=O)(=O)c1ccccc1)C(=O)N1CCCCC1`: the z-score was 0.0197 (inactive).
With `CCOC(=O)C[C@H]1[C@H](OC(=O)c2ccccc2-c2ccccc2)[C@@H](NC(=O)c2ccc(-c3ccccc3)cc2)c2cc(OCCCO)ccc2N1C(=O)c1ccc2ccccc2n1` the figure was 0.724 (inactive).
As for `CCCCCCc1nc(C2CC2)cc2c1[Si](C(C)C)(C(C)C)OC2`, the z-score was -6.34 (inactive).
With `O=C1C[C@@](C(=O)NCCN2CCOCC2)(c2ccc([N+](=O)[O-])cc2)[C@@H](c2ccc(CO)cc2I)N1C1CCCCC1`, the z-score is 2.1 (inactive).
With `COC(=O)[C@@]1(Cc2ccc(OC)cc2)[C@H]2c3cc(C(=O)N4CCCC4)n(Cc4c(-c5ccccc5)noc4C)c3C[C@H]2CN1C(=O)c1ccccc1` the figure was 0.428 (inactive); with `CC(C)(C)N1CC=CC23O[C@@H]4C=CCCOC(=O)C4[C@H]2C(=O)N(CCO)[C@@H]3C1=O` (stereo not given in full), 1.31 (inactive).
For the compound `O=C1O[C@@H](c2ccccc2)[C@@H](c2ccccc2)N2[C@@H](c3ccccc3OCCO)[C@]3(C(=O)Nc4ccc(C#CCCO)cc43)[C@@H](C(=O)N3CCCCCCC3)[C@H]12`, the z-score was 1.02 (inactive).
As for `CO[C@]12C=C(Br)[C@@H](C[C@@H]1c1cccc(C)c1)[C@@]1(CO1)C2=O`, the z-score is -0.356 (inactive).
With `O=C1C2C=CC(C(O)c3ccccc3)N(Nc3ccccc3F)C2C(=O)N1c1ccccc1` (stereo not given) the figure was -2.07 (inactive).
On to `CC[C@H]1C2=C3C(CC[C@H]4C(OCc5ccc(F)cc5C(F)(F)F)OC[C@](C)([C@@H]34)N(C(=O)OC(C)(C)C)C2)C(COC)C1COC` (stereo not given in full), for which the z-score was -0.67 (inactive).
As for `Cc1ccc(S[C@]2(C(=O)O)CC(=O)N(C3Cc4ccccc4C3)[C@@H]2c2ccc(CO)cc2)cc1`, the z-score is -0.0451 (inactive).
`COc1ccc(NC(=O)O[C@H]2[C@H](OC(=O)Nc3ccccc3)[C@@H](OC(=O)Nc3ccccc3)[C@@H](OC)O[C@@H]2CO)cc1`: the z-score was -7.53 (inactive).
In the case of `CCCC[C@@H]1C[C@H]1[C@@H](NC(=O)Cc1ccccc1)c1ccc(-c2ccccc2)cc1`, the z-score was -1.35 (inactive).
Turning to `N#Cc1ccc(NN2C(C(O)c3ccc(F)cc3)C=CC3C(=O)N(c4ccccc4)C(=O)C32)cc1` (stereo not given), the z-score was -1.33 (inactive).
Consider `[N-]=[N+]=NCc1ccccc1C[C@]1(C(N)=O)N=C(c2ccc(OCCCO)cc2)O[C@H]1c1ccccc1`, for which the z-score was -3.27 (inactive).
Take `COCCCNC(=O)[C@@]1(Cc2ccccc2N=[N+]=[N-])N=C(c2ccc(OCCCO)cc2)O[C@H]1c1ccccc1`: the z-score was -2.06 (inactive).
